Screening data deposited in PubChem by National Center for Advancing Translational Sciences (NCATS).
The list is not random: actives were taken first. Their share in the collection is about 3.8%.
Nrf2 block – inhibitors of Nrf2 signaling | A549 ARE-Fluc reporter, luciferase luminescence, 18-24 h | 360,000 tested, 2.1% active | Potency, µM (highest dose often 46 µM), inactives show at the highest dose activity change, negative = inhibition, actives largely listed as inhibitors; note: % is set by controls: 0 for no effect and ±100 for the full control effect; nearly all actives have a fitted effect of over 60% in size
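Concentration-response testing used A549 ARE_Fluc cells at 5000 cells/well. Following an 18-24 h compound incubation, viability was read by fluorescence (Ex 405/Em 525) and luciferase output by luminescence.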
TGFb inhibitor – TGF-b pathway inhibition; Potency, µM (top dose mostly 46.1 µM), inactives show top-dose activity, negative = inhibition, hits mostly inhibitors; 410,000 tested, 1.2% active; HepG2 CAGA-GFP TGF-b/SMAD3 reporter, GFP fluorescence, 18 h; TGF-beta stimulated, 500 pg/mL final; note: % is set by controls: 0 for no effect and ±100 for the full control effect; nearly all actives have a fitted effect of over 65% in size
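Inhibition of TGF-beta-driven CAGA-GFP reporter expression in HEPG2 cells is measured by cellular GFP fluorescence after 18 h stimulation with 500 pg/mL recombinant TGF-beta in 1% FBS medium at 37 degrees C.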
HepG2 tox – counter-screen for TGF-b inhibitors: cytotoxicity in HepG2 cells; AID 588856; HepG2 CAGA-GFP viability, ATP luminescence, 18 h; 410,000 tested, 0.76% active; Potency, µM (doses to about 46.1 µM), without a hit: at the top dose activity change, negative = cytotoxicity, usual class: cytotoxic
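CellTiter-Glo luminescence gave cytotoxicity after 18 hours at 37 degrees C. The cells were HepG2 CAGA-GFP in 1% FBS DMEM, stimulated with 500 pg/mL TGF-beta after compound addition. %Activity was normalised to no-cell wells (complete cell-killing) and DMSO (no toxicity), and curves were fitted and classified.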
ATXN viability – viability counter-screen for ATXN expression inhibitors; S2 cells (HEK-293 line with an ATXN2-luciferase reporter) viability, CellTiter-Fluor protease fluorescence, 24 h; Potency, µM (highest dose often 56.7 µM), usual class: cytotoxic; 400,000 tested, 0.49% active; AID 651635; note: nearly all actives have a fitted effect of over 40% in size
A549 viability – A549 cytotoxicity, counter-screen for Nrf2 inhibitors; A549 ARE-Fluc cells, CellTiter-Fluor viability, 18-24 h; Potency, µM (doses to about 46 µM), for the others: at the top dose activity change, negative = cytotoxicity, hits mostly inhibitors; 390,000 tested, 0.16% active; AID 504648; note: % is set by controls: 0 for no effect and ±100 for the full control effect
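A549 ARE-Fluc cells in 5% FBS OPTI-MEM, 5000 cells/well, rested 2 h then exposed to compounds in concentration-response for 18-24 h at 37 °C. Viability by CellTiter-Fluor fluorescence (Ex 405/Em 525) after 30 min; luciferase luminescence (BugLite, 15 min, RT) read afterwards.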
ATXN2 expr inh – inhibitors of ATXN2 expression. HEK-293 ATXN2-luciferase reporter, luminescence, 24 h. Potency, µM (titrated, usually from 57 µM), inactives show at the top dose activity change, negative = inhibition, most hits filed as inhibitors. 360,000 tested, 0.72% active. AID 1745845; note: % is set by controls: 0 for no effect and ±100 for the full control effect; nearly all actives have a fitted effect of over 55% in size
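ATXN2-luciferase reporter cells (luciferase flanked by upstream and downstream ATXN2 gene portions) were treated 24 h at 37 °C with compounds at up to 57 uM. SteadyGlo luminescence gave expression; GF-AFC fluorescence gave viability.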
* marks the source's active call; other numbers are inactive results; i = inactive; ? = inconclusive; · = no result shown; ! = not confirmed by another sample; [ ] = remark or other dose. Calls come from the whole dose curve; as a rule, active = well fitted curve in the direction sought with a large enough effect; inconclusive = small, poorly fitted or top-dose-only effect, or another doubt; inactive = no such curve, though single readings can be large; an effect the other way counts as inactive or inconclusive. Potency is the fitted concentration of half-maximal effect.

SMILES | Nrf2 block | TGFb inhibitor | HepG2 tox | ATXN viability | A549 viability | ATXN2 expr inh
O=C(/C=C/c1ccc([N+](=O)[O-])s1)N1CCCC1 | 21µM* | 11µM* | 20µM* | ? | -23% | ·
COc1ccc(Cn2cc(Cn3c4ccccc4c(=O)n3C(C)C)nn2)cc1 | · | -11% | -47% | i | · | 6%
COc1cc(/C=C(/C#N)C(=O)NCCc2c[nH]c3ccccc23)ccc1OCc1ccccc1F | 4% | 1% | -21% | 10µM* | -22% | 7.1µM*
Cc1ccc(Cl)cc1NS(=O)(=O)c1ccc2oc(=O)ccc2c1 | ? | 0% | -14% | i | -2% | -4%
COc1ccc(Nc2nc(C#N)nc(NC3CCCC3)n2)cc1 | ? | · | · | · | -3% | ·
Clc1ccc2c(Cl)cc[n+](CCC3CCCCC3)c2c1 | · | 0% | -2% | · | · | ·
Cc1cc(-c2ccccc2)cc(-c2ccccc2)[n+]1C | 12µM* | -25% | 0% | i | -12% | -23%
Cc1cnc(C=NNC(N)=S)c2cccc(N)c12 | 7.3µM* | 10µM* | -30% | ? | ? | ?
CCOC(=O)c1c(C)n(-c2ccccc2)c2ccc(OC(=O)c3ccc(OCC)c(OCC)c3)cc12 | 10% | 16% | -1% | i | 2% | -12%
Cc1ccc2c(CC(=O)Nc3ccc(S(=O)(=O)N4CCC(C)CC4)cc3)coc2c1 | ? | ? | -14% | ? | -22% | ?
Cc1cc(NC(=O)CSc2cn(CCNC(=O)c3ccc(Cl)cc3)c3ccccc23)no1 | ? | -6% | -30% | 19µM* | -1% | 0%
COc1ccc(CNC(=O)c2cc(-c3cccs3)nc3ccccc23)c(OC)c1 | 20% | -10% | 2% | i | -1% | -9%
Cc1ccc2cc(C#N)c(NCCNC(=O)C3CC3)nc2c1C | 7.3µM* | -16% | -12% | i | -19% | -13%
O=C(O)c1ccc(N=N/C(=N\Nc2ccc(C(=O)O)cc2)c2ccccc2)cc1 | 5% | 1% | 3% | 13µM* | ? | 1%
O=C1C=CC(=O)N1Cc1ccccc1 | 16µM* | ? | -78% | ? | ? | ?
COc1ccc(-n2cc(-c3ccccc3)[n+]3c2CCCCC3)cc1 | 8.2µM* | -22% | -17% | i | -14% | ?
CC(=O)N1CCCc2cc(S(=O)(=O)N3CCCC(C(=O)N4CCN(c5ccccc5)CC4)C3)ccc21 (stereo unspecified) | 13µM* | ? | -31% | ? | -6% | ?
CS(=O)(=O)N(CC(=O)Nc1cccc([N+](=O)[O-])c1)c1ccccc1 | 4% | ? | -19% | i | ? | ·
O/N=C\c1ccccc1Oc1ccc(F)cc1 | 2% | 4% | -6% | i | 2% | -21%
O=S1OCCN1c1ccccc1 (stereo unspecified) | 1% | 5% | 1% | i | 2% | 3%
CC1CCc2nc(NC(=O)Cc3cccs3)sc2C1 (stereo unspecified) | · | 2% | -2% | i | 2% | 63%
CC1CCc2cc(F)cc3c(O)c(C(=O)NCC4CCCO4)c(=O)n1c23 (stereo unspecified) | 16µM* | 2% | -3% | i | -7% | -14%
CNC(=O)CN1C(=O)COc2ccc(S(=O)(=O)N3CCC(C)CC3)cc21 | 2% | -3% | -11% | i | 0% | 5%
CCOCCc1nn2c(=O)cc(COC(=O)C(CC)c3ccccc3)nc2s1 (stereo unspecified) | -2% | -10% | -19% | i | 12% | 1%
COc1ccccc1Nc1nn2c(=O)c3ccc(C(=O)NC4CCCCC4)cc3nc2s1 | 20% | 2% | -1% | i | 8% | -13%
COCCCn1c(=O)c2sccc2n(Cc2cccc(C)c2)c1=O | -18% | 6% | 1% | i | -1% | ·
